The values that follow come from PubChem BioAssay.

Active and inactive are the calls of the source. Unless noted, how the calls were made is not given here.

Test [1] concerns Wnt5a (protein binding on small-molecule microarray). Nature of the test: small molecules binding Wnt5a protein – biophysical, small-molecule microarray, 635/667 nm fluorescence, primary screen (AID 1142).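 Further: fluorescence read at 667 nm with signal to noise per printed feature.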 The settings on record: 635 nm fluorescence, higher = more signal.
The nature of test [2]: ATP-based viability of Huh7 replicon cells – cell-based, CellTiter-Glo luminescence, basal, 48 h, cytotoxicity control for HCV replication inhibitor project, primary screen (AID 1143).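 Further: Huh7 hepatoma cells carrying a hepatitis C replication reporter with no stimulus; test concentration not given here.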 The settings on record: higher = more signal, called active from +8 up or from −8 down.
Test [3] can be described thus: Pseudomonas biofilm growth suppression – PAO1 strain, BacTiter-Glo luminescence, LB-PBS, primary screen (AID 1144). As to conditions: P. aeruginosa PAO1 biofilm, 12 h, higher = more signal.
Test [4] can be described thus: basal CRE-LacZ reporter activity in PC12 – cell-based, unstimulated, primary screen (AID 1145). As to conditions: no forskolin, luminescence, 4.5 h, higher = more signal, called active from +8 up or from −8 down.
The nature of test [5]: forskolin-driven CRE-LacZ activity in PC12 – cell-based, CRE-LacZ reporter, forskolin-stimulated, primary screen (AID 1146).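 Further: PC12 cells with 6xCRE LacZ reporter stimulated by forskolin 10 µM; beta-galactosidase reporter signal reflecting CREB driven transcription.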 As to conditions: luminescence, 4.5 h, higher = more signal, called active from +8 up or from −8 down.
Test [6] addresses Streptavidin (Streptomyces avidinii) (UniProt P22629). Nature of the test: compounds binding control protein streptavidin – biophysical, small-molecule microarray, 635/667 nm fluorescence, artefact control for SMM compound annotation, primary screen (AID 1147).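 Further: signal reflects streptavidin binding to arrayed compounds as a control protein.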 As to conditions: higher = more signal.
Test [7] is described as follows: probe aInhba binding on compound microarray – biochemical, small-molecule microarray, 635/667 nm fluorescence, primary screen (AID 1148).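 Further: score merges 667nm spot fluorescence with signal-to-noise for antibody binding to printed compounds.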 As to conditions: higher = more signal.
Test [8] deals with Torsin-1A (Homo sapiens) (UniProt O14656). As to the kind of experiment: TOR1A wild-type binding on microarray – cell lysate, small-molecule microarray, lysate, 635/667 nm, primary screen (AID 1149). The settings on record: COS7 hTOR1A-WT lysate, 635 nm fluorescence, higher = more signal.
Test [9] shares this target. Nature of the test: torsin A mutant lysate binding on microarrays – cell lysate, small-molecule microarray, COS7 lysate, 635/667 nm fluorescence, primary screen (AID 1150).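 Further: score pools 667 nm emission and signal to noise measuring lysate protein binding.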 As to conditions: COS7 hTOR1A mutant lysate, 635 nm fluorescence, higher = more signal.
Test [10] deals with Sonic hedgehog protein (Shh). Nature of the test: Sonic hedgehog microarray binding compounds – biochemical, small-molecule microarray, 635/667 nm fluorescence, primary screen (AID 1151).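 Further: Shh protein binding to compounds spotted on small-molecule microarray slides; score combines spot fluorescence intensity with signal-to-noise across triplicate slides.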 The settings on record: 635 nm fluorescence, higher = more signal.

Chain of Torsin-1A (Homo sapiens) (O14656 whole entry, looked up): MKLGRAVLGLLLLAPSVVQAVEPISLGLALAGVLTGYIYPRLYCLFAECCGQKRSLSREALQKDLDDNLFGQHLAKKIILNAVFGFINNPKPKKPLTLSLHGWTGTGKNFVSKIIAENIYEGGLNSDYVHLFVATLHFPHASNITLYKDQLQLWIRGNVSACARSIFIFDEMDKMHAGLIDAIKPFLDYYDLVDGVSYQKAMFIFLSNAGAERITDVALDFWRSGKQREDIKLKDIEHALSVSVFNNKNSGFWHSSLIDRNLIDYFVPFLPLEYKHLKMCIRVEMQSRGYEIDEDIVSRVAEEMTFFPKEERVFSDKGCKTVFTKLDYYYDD
Chain of Streptavidin (Streptomyces avidinii) (P22629 whole entry, looked up): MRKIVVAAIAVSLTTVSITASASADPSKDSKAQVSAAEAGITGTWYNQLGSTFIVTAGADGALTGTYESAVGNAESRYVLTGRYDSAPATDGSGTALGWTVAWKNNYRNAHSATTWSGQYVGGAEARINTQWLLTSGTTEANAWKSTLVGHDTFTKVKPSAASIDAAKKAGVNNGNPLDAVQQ

For the compound `COCCOC(=O)N1C(=O)[C@@]2(c3ccccc31)[C@H](C(=O)N1CCCCCCC1)[C@H]1C(=O)O[C@H](c3ccccc3)[C@H](c3ccccc3)N1[C@@H]2c1ccc(OCCO)cc1`, the composite z-score in test [1] was determined as 2.59; in [6], 4.29; in test [7] it was 2.4; in test [8] it was 3.22; in [9] it was 3.39; in test [10], 2.31. Further, the z-score in test [2] was -2.7 (inactive); in test [3], -0.276 (inactive); in [4], -1.29 (inactive); in [5] it was -0.791 (inactive).
Turning to `COc1ccc([Si](C)(C)[C@H]2[C@H](CCn3cc([C@H](O)c4ccccc4)nn3)O[C@@]3(C(=O)N(C)c4ccccc43)[C@@H]2C)cc1`, the composite z-score was -0.319 in test [1]; -0.814 in [6]; -0.0221 in test [7]; -0.71 in [8]; -0.193 in [9]; 1.36 in [10]. Also, the z-score in test [2] is -3.31 (inactive); in [3], -0.573 (inactive); in [4] it was 2.69 (inactive); in [5] it was -1.28 (inactive).
For `CCCNC(=O)[C@@]1(Sc2ccc(C)cc2)CC(=O)N(Cc2ccccc2C(F)(F)F)[C@@H]1c1ccc(CO)cc1I`, the composite z-score in test [1] was 0.168; in test [6], 1.17; in test [7], -0.0405; in [8], 1.26; in [9], 1.47; in [10], 1.88. The z-score is -4.54 (inactive) in test [2], -0.376 (inactive) in test [3], -0.231 (inactive) in [4] and -0.0562 (inactive) in [5].
As to `Cc1ccc(/C=C/C=O)cc1`, the composite z-score in test [1] was -0.355; in test [6] it was -0.461; in test [7], -0.176; in [8], -1.39; in [9], -0.357; in [10], -0.327. The z-score is 0.0606 (inactive) in test [2], 0.38 (inactive) in test [3], -0.141 (inactive) in [4] and 0.243 (inactive) in test [5].
On to `CCCC1(C(=O)OC)C=C2C(=C(c3ccccc3)C(=O)C2C)CN1` (stereo not given), for which the composite z-score is 0.256 in test [1]; 0.312 in test [6]; 0.27 in test [7]; 0.52 in test [8]; 0.0656 in test [9]; -0.599 in test [10]. The z-score in [2] is -0.752 (inactive); in test [3], 0.153 (inactive); in test [4] it was -0.375 (inactive); in [5], 0.966 (inactive).
For `COC(=O)[C@@]1(Cc2ccc(OC)cc2)[C@H]2c3cc(C(=O)N4CCCC4)n(CCCNc4ncc(C(F)(F)F)cc4Cl)c3C[C@H]2CN1C(=O)c1ccccc1`, the composite z-score in [1] is 1.53; in test [6] it was 1.25; in test [7], 0.826; in test [8] it was 0.0188; in test [9], 0.27; in test [10], -0.418. The z-score in test [2] is -3.28 (inactive); in test [3], 0.0557 (inactive); in test [4], 0.769 (inactive); in test [5], 0.627 (inactive).
As to `O=C(NC1CC1)[C@@H]1c2ccccc2C(=O)N(Cc2cc(F)cc(C(F)(F)F)c2)[C@H]1c1ccc(CO)cc1`, the composite z-score was 0.518 in test [1]; -0.685 in test [6]; -0.0468 in test [7]; 0.517 in test [8]; 0.543 in [9]; -0.296 in test [10]. For the same compound, the z-score in test [2] is -0.335 (inactive); in [3], -0.435 (inactive); in test [4], 0.001 (inactive); in [5] it was 0.162 (inactive).
Consider `CCCCN1CC=CC23O[C@@H]4C=CCOC(=O)[C@@H]4[C@H]2C(=O)N(CCCCCCO)[C@@H]3C1=O` (stereo not given in full), for which the composite z-score in [1] was -0.575; in test [6] it was -1.35; in [7] it was -0.249; in test [8], -0.873; in [9], -0.748; in test [10] it was -0.711. In addition, the z-score in test [2] is 0.205 (inactive); in [3], 1.05 (inactive); in test [4], -0.0899 (inactive); in [5] it was 1.12 (inactive).
On to `C=C(C)[C@@H]1CC=C(C(O)C2C=CC3C(=O)NC(=O)C3N2Nc2ccc(Cl)cc2Cl)CC1` (stereo not given in full), for which the composite z-score in [1] is 0.287; in test [6], 1.39; in test [7] it was 0.099; in [8] it was -0.0124; in test [9], 0.455; in [10], 0.393. Also, the z-score in test [2] was -1.64 (inactive); in test [3] it was -0.995 (inactive); in test [4], 0.815 (inactive); in [5], -0.113 (inactive).
For the compound `COCCOC(=O)N1C(=O)[C@@]2(c3cc(C#Cc4ccc(OC)cc4)ccc31)[C@H](c1ccc(O)cc1)N1[C@H](c3ccccc3)[C@H](c3ccccc3)OC(=O)[C@H]1[C@@H]2C(=O)Nc1nc2ccccc2s1`, the composite z-score in [1] is 0.169; in test [6], 0.302; in [7], -0.11; in test [8], 0.277; in [9], 0.226; in [10], 1.76. Further, the z-score in [2] is -1.07 (inactive); in test [3], -0.155 (inactive); in [4] it was 0.182 (inactive); in test [5], -0.0609 (inactive).
In the case of `Cc1ccc([C@H]2C(C(=O)O)=CCN2S(=O)(=O)c2ccc(C)cc2)cc1`, the composite z-score was -0.171 in test [1]; 0.468 in test [6]; 0.0108 in test [7]; 0.593 in [8]; 0.435 in test [9]; 0.0688 in test [10]. Further, the z-score is -0.849 (inactive) in test [2], 0.668 (inactive) in test [3], -0.48 (inactive) in test [4] and -0.119 (inactive) in [5].
For the compound `COCCCNC(=O)[C@@H]1c2ccccc2C(=O)N(Cc2ccccc2OC)[C@H]1c1ccc(CO)cc1`, the composite z-score in test [1] was 0.924; in test [6], -0.665; in [7] it was -0.0136; in test [8] it was 0.825; in test [9] it was -0.206; in test [10], 2.03. The z-score is -4.79 (inactive) in test [2], -2.25 (inactive) in test [3], -0.502 (inactive) in [4] and 0.715 (inactive) in test [5].
As for `NC(=O)[C@@]1(Cc2ccccc2)N=C(c2ccc(OCCCO)cc2)O[C@H]1c1ccccc1`, the composite z-score in test [1] is 0.677; in test [6], 0.924; in test [7], 0.196; in [8], 1.07; in test [9] it was 0.601; in test [10], -0.558. For the same compound, the z-score was -1.51 (inactive) in [2], -0.657 (inactive) in test [3], 1.37 (inactive) in test [4] and -0.382 (inactive) in test [5].
With `COC(=O)[C@@]1(Cc2ccccc2)[C@H]2c3cc(C(=O)N(C)C)n(CCc4c[nH]c5ccc(O)cc45)c3C[C@H]2CN1C(=O)c1ccccc1`, the composite z-score was 0.0434 in [1]; 0.0497 in test [6]; 0.0878 in [7]; -0.343 in test [8]; 0.604 in test [9]; 0.647 in test [10]. The z-score was -1.51 (inactive) in test [2], 0.562 (inactive) in test [3], 0.0041 (inactive) in test [4] and 0.1 (inactive) in test [5].
In the case of `O=C1O[C@@H](c2ccccc2)[C@@H](c2ccccc2)N2[C@@H](c3ccccc3OCCO)[C@]3(C(=O)Nc4ccc(C#CC5(O)CCCCCC5)cc43)[C@@H](C(=O)N3CCN(c4ncccn4)CC3)[C@H]12`, the composite z-score worked out at 0.133 in test [1]; 0.077 in [6]; 0.0074 in [7]; 0.987 in test [8]; 0.808 in test [9]; 1.11 in test [10]. Moreover, the z-score in test [2] was -2.72 (inactive); in [3], 0.703 (inactive); in test [4], 0.209 (inactive); in test [5], 2.96 (inactive).
